# PLK1 PBD inh = PLK1 (human) polo-box domain binding inhibition | P53350 | AID 720504 | Plk1 PBD binding of FITC phosphopeptide, fluorescence polarization | actives 2.8% (n = 360,000) | Potency, µM, for inactives: max response, negative = inhibition, actives largely listed as inhibitors; note: series mostly up to about 57 µM; % is set by controls: 0 for no effect and ±100 for the full control effect; nearly all actives have a fitted effect of over 65% in size
# Tb PFK inh = T. brucei PFK enzyme inhibition. T. brucei PFK, ADP-Glo luminescence. Potency, µM (doses to about 57.5 µM), for inactives: at the top dose activity, negative = inhibition, actives largely listed as inhibitors. actives 0.17% (n = 330,000);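 note: 0% = uninhibited 1x PFK enzyme wells and -100% = no-enzyme wells; nearly all actives have a fitted effect of over 60% in size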
# Target sequence (O15648 whole entry, looked up): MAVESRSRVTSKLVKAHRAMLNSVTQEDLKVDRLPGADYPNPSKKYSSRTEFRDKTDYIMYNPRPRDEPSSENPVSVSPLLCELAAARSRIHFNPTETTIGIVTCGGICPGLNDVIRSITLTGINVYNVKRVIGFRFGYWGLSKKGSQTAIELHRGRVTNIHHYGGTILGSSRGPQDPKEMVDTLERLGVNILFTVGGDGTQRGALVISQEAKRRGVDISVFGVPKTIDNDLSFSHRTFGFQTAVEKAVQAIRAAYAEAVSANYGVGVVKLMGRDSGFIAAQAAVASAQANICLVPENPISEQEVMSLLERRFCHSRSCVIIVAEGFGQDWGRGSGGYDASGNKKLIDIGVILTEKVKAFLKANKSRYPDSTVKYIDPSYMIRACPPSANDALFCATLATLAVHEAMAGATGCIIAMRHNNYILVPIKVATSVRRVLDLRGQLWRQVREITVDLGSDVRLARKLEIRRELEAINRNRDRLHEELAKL
#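 1.25 nM PFK with 0.5 mM F6P and 0.1 mM ATP in 0.1 M TEA pH 8.0, 5 mM MgCl2, incubated 45 min at room temperature; ADP measured by ADP-Glo luminescence; compounds titrated up to 57 uM.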
# BRCA1 expr act = activators of BRCA1 expression | MCF7-BRCA1-FFLuc reporter, luminescence, 48 h; response scale: scaled: vehicle 0%, 10 µM genistein 100% | Potency, µM (doses to about 46.1 µM), for the others: top-dose activation, hits mostly activators | actives 1.1% (n = 380,000) | AID 624202; note: nearly all actives have a fitted effect of over 80% in size
#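 Reporter cells (MCF7, BRCA1 promoter-firefly luciferase) received library compounds across a concentration series for 48 h. End-point luminescence was measured and concentration-effect curves derived after normalization.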
# VDR inhibitor = blocks the human vitamin D receptor; actives 0.93% (n = 400,000); P11473; Potency, µM, for inactives: max response, negative = inhibition, actives largely listed as inhibitors; VDR-SRC2-3 peptide fluorescence polarization, 2 h; note: % is set by controls: 0 for no effect and ±100 for the full control effect
#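 The screen uses fluorescence polarization to detect compounds that interfere with recruitment of the SRC2-3 coactivator peptide to VDR; plates are read after 2 h at room temperature.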
# Numbers without * were called inactive; ? = inconclusive; / = not tested or not shown; ! = not confirmed by another sample. Sampled rows, rich in hits. Any-hit rate of the full collection: about 3.9%. Calls come from the whole dose curve; as a rule, active = well fitted curve in the direction sought with a large enough effect; inconclusive = small, poorly fitted or top-dose-only effect, or another doubt; inactive = no such curve, though single readings can be large; an effect the other way counts as inactive or inconclusive. Potency is the fitted concentration of half-maximal effect.
SMILES,PLK1 PBD inh,Tb PFK inh,BRCA1 expr act,VDR inhibitor
Cc1ccc(NC(=O)COc2ccc3oc4c(c3c2)CCCC4)c(C)c1,/,/,-2%,-27%
CCOC(=O)c1sc(NC(=O)CSc2nc(C)cc(-c3ccccc3)n2)c(C#N)c1C,-6%,-16%,-9%,-9%
Cc1ccc(Cl)cc1N(C)C(=O)c1cc2ccc3cccnc3c2[nH]1,/,/,/,-5%
CCCCN(C)CCCNC(=O)C1CCC(CNS(=O)(=O)c2c(C)cc(C)cc2C)CC1 (centres undefined),21µM*,9%,-32%,?
c1ccc(OCCNc2ccn3nc(-c4ccco4)cc3n2)cc1,-3%,/,14µM*,/
Cc1cc(O)c(C(=O)/C=C/c2ccccc2O)c(=O)o1,21µM*,-1%,-72%,?
CC(=O)NCCOc1cccc2ccccc12,-4%,3%,20%,1%
NC(=O)C1CC(=O)N(c2ccc(OCc3ccc(Cl)cc3)cc2)C1 (centres undefined),6µM*,-11%,?,?
CCS(=O)(=O)n1nc(-c2ccco2)nc1SC,9.5µM*,/,24%,?
CCOC(=O)C1(C)CCN1C(=O)c1ccccc1C(F)(F)F (centres undefined),-3%,/,-6%,/
COc1ccc(NC(=O)c2cc(S(=O)(=O)N3CCCCC3)cn2C)cc1Cl,/,/,0%,-18%
Cc1cccc(NC(=O)CSc2nnc3[nH]c(=O)cc(-c4ccccc4)n23)c1C,/,/,/,12%
O=C(CCC(=O)N/N=C/c1cc(Cl)cc(Cl)c1O)NCc1ccccc1,9.5µM*,-1%,-78%,?
c1ccc(OCCNc2ccn3nc(-c4ccccc4)cc3n2)cc1,-6%,/,?,/
CC(C)CN(CC(C)C)c1ccc(/C=C/c2ccnc3ccccc23)cc1,/,/,-23%,/
Cc1nccn1CCCN1C(=O)OC2(CCCCC2)C1(C)O (centres undefined),21µM*,-3%,0%,-5%
COc1ccc(C(=O)O/N=C(\N)c2ccncc2)cc1OC,6%,0%,32%,1%
Cc1ccc(O)c(NC(=O)CCC2CCCCC2)c1,0%,1%,4µM*,3%
CC1(c2ccc(Cl)cc2)NC(=O)N(CC(=O)N2CCN(C(=O)c3cccs3)CC2)C1=O (centres undefined),-9%,/,-3%,/
O=C(CC(Sc1ccc(Br)cc1)C(=O)O)c1ccc(F)cc1 (centres undefined),?,14%,-37%,13µM*
O=C(NCCN1CCC(n2c(=O)[nH]c3ccccc32)CC1)c1ccc(F)cc1F,-2%,/,6%,/
Cc1ccc(/C=C/C(=O)NCc2cccs2)c(C)c1,6%,0%,10µM*,4%
COC(=O)[C@@]12C[C@@H](CC(=O)N3CCN(C(=O)C4CC4)CC3)C(=O)N(Cc3ccc4c(c3)OCO4)C1=CCC(C)(C)C2,-14%,/,/,/
Cc1cccc(CCNC(=O)C2CCN(c3nc4ccccc4nc3C(F)(F)F)CC2)c1,/,/,14%,4%
COC(=O)[C@@H](N)CS,24µM*,-1%,10%,20µM*!
SMILES,PLK1 PBD inh,Tb PFK inh,BRCA1 expr act,VDR inhibitor
CC1(C)N([O-])C2=C(c3ccccc3C2=O)[N+](=O)C1(C)C,11µM*,3%,-6%,?
CCOC(=O)c1cccc(NC(=O)C(C)n2nc(C)c3c(C)n(-c4ccccc4)nc3c2=O)c1 (centres undefined),/,/,/,-5%
O=C(OCC(=O)N1CCCCCC1)c1ccc(Cl)c(S(=O)(=O)N2CCCC2)c1,11µM*,-14%,0%,?
CSC1=NCCN1C(=O)c1ccc(C)cc1,2%,4%,2%,-9%
Cc1ccc(NC(=O)COC(=O)c2ccco2)cc1S(=O)(=O)N1CCCCC1,-2%,/,1%,/
Cc1cccc(NC(=O)CSc2nc(=O)n(Cc3ccccn3)c3c2CCC3)c1C,/,/,0%,-4%
CCCC(=O)N1c2nc(C(C)C)nn2C2(CCCCC2)[C@@H]2CCCC[C@@H]21,/,/,/,2%
C[C@@H](NC(=O)[C@@H]1CCCN1C(=O)OC(C)(C)C)c1ccccc1,-4%,/,0%,/
NC(=O)CSc1nnnn1-c1cccc(O)c1,/,/,/,0%
Cc1ccc(S(=O)(=O)N2CCC(C)CC2)c([N+](=O)[O-])c1,24µM*,2%,2%,-7%
CC(=O)Nc1ccc(SCc2ncc(-c3ccccc3)o2)cc1,13µM*,0%,?,-9%
Cc1ccccc1OCC(O)Cn1c(Br)nc2c1c(=O)[nH]c(=O)n2C (centres undefined),1%,-1%,-16%,-3%
O=C(O)c1cc([N+](=O)[O-])ccc1NCc1ccccc1Cl,24µM*,0%,-19%,-27%
COC(=O)/C=c1/s/c(=C(/C#N)C(=O)N2CCCCC2)n(-c2ccccc2)c1=O,-13%,-9%,2%,?
COc1ccc(Cc2nn3c(-c4ccccc4OC)nnc3s2)cc1,?,14%,-50%,9%
COc1ccc(C2CC(c3ccccc3C)n3nc(N)nc3N2)cc1 (centres undefined),?,-2%,2%,-18%
COc1ccc(S(=O)(=O)N2CCN(c3ccc(C)cc3C)CC2)cc1OC,24µM*,-1%,-7%,-27%
CC(C)S(=O)(=O)c1csc(C(=O)NN)c1-n1cccc1,-4%,5%,-25%,-6%
CCOc1ccc(-c2nnc(-c3cccs3)o2)cc1OCC,19µM*,3%,8.9µM*,-30%
COC(=O)N1CCCc2cc(S(=O)(=O)NCc3ccccc3)ccc21,/,/,3%,14%
CC(=O)c1cccc(N2C(=NC(=O)COc3ccccc3)SC3CS(=O)(=O)CC32)c1 (centres undefined),24µM*,-2%,21%,?
COC(=O)C1(C(=O)OC)c2ccccc2N(S(=O)(=O)c2ccc(C)cc2)C1CC(C)=O (centres undefined),2%,/,/,/
CC1=NN(c2ccc(C)c(C)c2)C(=O)C1C(c1cccc(O)c1)C1C(=O)N(c2ccc(C)c(C)c2)N=C1C (centres undefined),8.4µM*,-11%,-55%,?
CCOC(=O)c1c(C)[nH]c(C(=O)OCC(=O)N(CC(C)C)C2CCS(=O)(=O)C2)c1C (centres undefined),-13%,-1%,-13%,-7%
CCCCN(C)CCNC(=O)c1cc(-c2ccc(Cl)s2)nc2ccccc12,/,/,-3%,-4%
SMILES,PLK1 PBD inh,Tb PFK inh,BRCA1 expr act,VDR inhibitor
COc1ccc(C(=O)Nc2cnc3ccccn3c2=O)cc1,-12%,2%,4.5µM*,-12%
Cc1sc2nc(-c3cccnc3)[nH]c(=O)c2c1-c1ccccc1,12µM*,-5%,0%,-14%
O=C(NCC1CCOCC1)c1ccc2nc(Cc3cccc(Cl)c3)oc2c1,-3%,3%,10µM*,20%
CCOC(=O)C1CCCN(C(=S)Nc2ccc(Nc3ccccc3)cc2)C1 (centres undefined),21µM*,-18%,38%,-9%
Cc1ccc(N2CCN(Cc3nnc(-c4ccc5c(c4)OCO5)o3)CC2)c(C)c1,/,/,/,1%
O=c1[nH]c2ccccc2nc1/C=C/c1ccccc1,-4%,0%,4µM*,10%
CCOCc1[nH]c(=S)[nH]c(=O)c1Cc1ccc(OCC)cc1,27µM*,-6%,0%,-16%
